From PubChem BioAssay
Only some compounds are listed: those with a hit (about 5.1% of all), similar ones and a draw of the others.
CRFR2-BP antag – antagonists of CRF-BP/CRF-R2 complex, primary screen, cell-based, HEK293, calcium dye fluorescence, uHTS; inhibition, % at 11.8 µM; hit rate 0.59% among 350,000; CRF-induced calcium fluorescence;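 active = inhibition of the ligand-induced calcium signal above about 50% at the single tested concentration, limit read from the data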
MPTP inh – mitochondrial permeability transition pore inhibitors, primary screen, biochemical, isolated mouse mitochondria, absorbance | Ca2+ swelling absorbance, 30 min | inhibition, % at 10 µM | hit rate 1.4% among 360,000 | AID 602449, 2012;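 active = inhibition of 50% or more, scaled per plate between neutral and stimulator controls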;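 also: 0% = DMSO wells given calcium and 100% = 1 mM EGTA wells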
GRIN3A LBD mod – binders of NR3A ligand-binding domain, primary screen, biophysical, differential scanning fluorimetry, uHTS; Glutamate receptor ionotropic, NMDA 3A (GRIN3A) ligand-binding domain; hit rate 2.5% among 340,000; NR3A LBD differential scanning fluorimetry, Tm shift; 0% = protein alone, 100% = glycine-bound protein; Tm shift relative to glycine control, % at 25 µM;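 active = melting temperature shift of at least 10% of the positive control shift, at one fixed dose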
TMEM16A act – TMEM16A chloride channel activators or potentiators, primary screen, cell-based, HTS; Anoctamin-1 (Mus musculus), Q8BHY3; HEK293 TMEM16A/YFP-H148Q/I152L, iodide quench fluorescence; stronger effect = lower value; B-score at 10 µM; hit rate 0.3% among 340,000; AID 623877, 2012;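 active = fluorescence-ratio B-score plate-corrected deviation score at least 3 library SD below zero, with starting fluorescence score within 5 deviations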;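 also: channel opened by trigger with iodide after compound preincubation; score built on the fluorescence ratio of max minus min over baseline; more negative score means more quench and so TMEM16A activation or potentiation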
Target sequence (Q8BHY3 whole entry, looked up): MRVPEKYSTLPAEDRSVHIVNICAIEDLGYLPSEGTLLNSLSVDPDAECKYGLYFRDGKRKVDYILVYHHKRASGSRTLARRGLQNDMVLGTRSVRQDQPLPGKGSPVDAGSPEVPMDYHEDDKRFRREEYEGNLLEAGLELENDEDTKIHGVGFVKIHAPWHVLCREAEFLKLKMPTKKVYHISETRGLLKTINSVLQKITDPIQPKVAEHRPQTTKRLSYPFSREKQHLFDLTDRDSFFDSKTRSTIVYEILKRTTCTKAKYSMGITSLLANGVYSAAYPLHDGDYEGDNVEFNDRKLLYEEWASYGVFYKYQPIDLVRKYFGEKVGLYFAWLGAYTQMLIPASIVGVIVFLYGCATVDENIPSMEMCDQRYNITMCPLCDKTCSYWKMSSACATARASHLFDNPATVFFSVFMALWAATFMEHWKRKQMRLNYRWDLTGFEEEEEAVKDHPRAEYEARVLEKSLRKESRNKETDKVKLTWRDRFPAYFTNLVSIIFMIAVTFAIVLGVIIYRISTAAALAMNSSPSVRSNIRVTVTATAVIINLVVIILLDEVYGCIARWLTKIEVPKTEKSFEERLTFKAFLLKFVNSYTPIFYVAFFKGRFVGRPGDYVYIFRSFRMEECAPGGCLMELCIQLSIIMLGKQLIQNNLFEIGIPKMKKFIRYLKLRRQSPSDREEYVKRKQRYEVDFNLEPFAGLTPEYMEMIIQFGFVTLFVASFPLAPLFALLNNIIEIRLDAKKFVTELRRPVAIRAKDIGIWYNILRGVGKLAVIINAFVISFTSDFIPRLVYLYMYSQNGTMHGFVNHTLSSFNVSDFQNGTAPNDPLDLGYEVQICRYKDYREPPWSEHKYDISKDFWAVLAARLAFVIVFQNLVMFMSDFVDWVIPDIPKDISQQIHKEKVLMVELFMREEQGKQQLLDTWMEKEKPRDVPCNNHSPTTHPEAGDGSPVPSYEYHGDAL
CRFR2-BP ag – agonists of CRF-BP/CRF-R2 complex, primary screen, cell-based, HEK293, calcium dye fluorescence, uHTS; CRF-binding protein / CRF receptor 2 complex (human); calcium dye fluorescence (FLIPR); percent of saturating CRF peptide response; activation, % at 13.2 µM; hit rate 0.46% among 350,000; AID 588473, 2011;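 active = activation of at least 50%, plus an integration ratio under a set limit after plate pattern correction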;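 also: plate controls were neutral control wells without compound for no effect and CRF at EC100 for full effect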
TMEM16A inh – TMEM16A chloride channel inhibitors, primary screen, cell-based, HTS; normalized B-score (activity score, 25-100; higher = stronger inhibition) at 10 µM; Anoctamin-1 (Mus musculus), Q8BHY3; HEK293 TMEM16A/YFP iodide influx fluorescence, ionomycin; AID 588511, 2011; hit rate 1.2% among 310,000;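 active = ratio plate-corrected score three or more library SD toward inhibition, starting fluorescence score within five deviations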;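 also: score derived from kinetic fluorescence span divided by baseline fluorescence per well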
* = called active by the depositor; i = inactive; x = not tested or not shown.

SMILES	CRFR2-BP antag	MPTP inh	GRIN3A LBD mod	TMEM16A act	CRFR2-BP ag	TMEM16A inh
CSCCC(NC(=O)COc1ccccc1)C(=O)N(C)CC(=O)Nc1c(C)cccc1C (configuration not stated)	11	-1	0	i	-2	i
CCN1CCc2c(sc(NC(=O)c3ccc(C(=O)c4ccccc4)cc3)c2C(N)=O)C1	-15	0	-4	i	10	i
O=C(Nc1cc(Cl)ccc1Cl)C1Cc2ccccc2O/C1=N\O (configuration not stated)	-6	3	0	i	-3	i
CN(C)c1ccc(NC(=O)c2cn(-c3ccccc3)nc2-c2cccs2)cc1	12	1	2	i	-1	i
COc1cc(NC(=O)c2cnc(N)s2)cc(C(=O)Nc2cccc(C(F)(F)F)c2)c1	-13	0	37*	x	2	i
O=C(NCCc1ccncc1)Nc1cccc(Cl)c1	-1	0	-18	i	0	i
COC(=O)c1ccc(NC(=O)C(=O)N2CCN(C(=S)Nc3ccc(C)cc3)CC2)cc1	-27	0	11*	i	-4	i
COc1cc(O)ccc1/C=N/NC(=O)c1ccc([N+](=O)[O-])cc1	4	0	2	i	-1	i
Cc1ccc(N2CC(C(=O)NC3CC3)CC2=O)cc1 (configuration not stated)	0	-2	1	i	0	i
O=C(CN1C(=O)C2C3C=CC(C3)C2C1=O)NCc1ccc2c(c1)OCO2 (configuration not stated)	-2	0	2	i	-2	i
COc1ccc(CC(=O)NCc2nn(-c3ccccc3)nc2C)cc1OC	-10	-1	-1	i	-3	i
CCOC(=O)C1(CCOc2ccccc2)CCN(Cc2ccncc2)CC1	1	-2	-2	i	0	i
COC(=O)N1CCCCC1c1cc(C(=O)NCc2ccccc2)no1 (configuration not stated)	x	0	x	x	x	x
S=C1NC2(CCCCC2)Nc2ccccc21	-3	-1	12*	i	1	i
COc1cc(/C=C(\C#N)c2ccccn2)ccc1OCc1ccc(Cl)cc1	-8	1	14*	i	-1	i
Cc1ccc(Cl)c(OCC(=O)NCC(c2cccs2)N2CCOCC2)c1 (configuration not stated)	-3	1	-2	i	1	i
CC(=O)c1ccc(NC(=O)c2ccc(C)c(Br)c2)cc1	-15	13	28*	i	1	i
C=CCn1c(SCC(=O)Nc2ccc(F)cc2)nc2cc(C(=O)O)ccc2c1=O	-18	0	15*	i	1	i
C=CCOn1c(C)c(C(C)=O)c2c3nonc3ccc21	-1	-1	-3	i	-2	i
CCCCn1c(N)c(N(CCC(C)C)C(=O)COC(=O)c2ccc3ccccc3c2)c(=O)[nH]c1=O	7	-1	-6	i	0	x
CCOc1c(C#N)c(C#N)c2nc(C)cc(C)n12	8	-1	14*	i	0	i
CC(C)(C)c1ccc(C(=O)CC(=O)c2cc(Cl)ccc2O)cc1	-43	32	0	i	-1	25*
COc1ccc(C(=O)Nc2ccc(N3CCCCC3)cc2)cc1Br	-2	1	10*	i	-1	i
Oc1ccccc1/C=N/Nc1cccc2cccnc12	3	2	10*	i	0	i
O=c1[nH]c(=O)n(-c2ccccc2)c2c1C(C(F)(F)F)(C(F)(F)F)N=C(CCC1CCCCC1)N2	-53	6	-4	i	109*	i
SMILES	CRFR2-BP antag	MPTP inh	GRIN3A LBD mod	TMEM16A act	CRFR2-BP ag	TMEM16A inh
COc1ccc(Nc2nc(-c3ccc4c(c3)NC(=O)CO4)cs2)cc1	16	2	15*	i	-1	i
O=C(CSCc1ccccc1)Nc1cccc(C(=O)Nc2ccccc2C(=O)O)c1	12	2	5	i	1	i
CCOC(=O)C1CN(S(=O)(=O)c2cccs2)c2ccc(CC(=O)OC)cc2O1 (configuration not stated)	2	-2	2	i	1	i
CC(=O)C(Cc1ccccc1)NC(=O)CN1c2cccc3cccc(c23)S1(=O)=O (configuration not stated)	-4	0	-1	-9.8*	-2	x
CCCNC(=O)Cn1c(=O)/c(=C\c2ccc(-c3cccc([N+](=O)[O-])c3)o2)s/c1=C\C(=O)C(C)(C)C	-121	2	-6	i	57*	i
Cc1cccc(NC(=O)c2cc(-c3c(C)cc(C)cc3O)n[nH]2)c1	0	0	-11	i	1	i
COC(=O)C1=CN(c2ccc(C)cc2)C(N)=C(C#N)C1c1ccc(OC)cc1 (configuration not stated)	x	0	x	x	x	x
CCN(CC)c1ccc(/C=C/C(=O)C2C(=O)C=C(C)OC2=O)cc1 (configuration not stated)	-476	2	0	i	377*	i
COc1ccc(Nc2nc(=O)c3cc([N+](=O)[O-])ccc3s2)cc1	5	2	13*	i	0	x
Cc1cc(C)cc(NC(=O)N2CCN(Cc3ccc4c(c3)OCO4)CC2)c1	12	1	0	i	-2	i
CC(C)n1cc(C(=O)c2ccccc2O)cc(C#N)c1=O	-5	0	-1	i	-1	i
Cc1cccc(NC(=S)/N=C(\N)Nc2nc(C)c3cc(C)ccc3n2)c1	-5	4	20*	i	1	i
CC1CCC(NC(=O)CCS(=O)(=O)c2ccc3c(c2)CC(C)N3C(=O)C2CC2)CC1 (configuration not stated)	-17	1	-2	i	-3	i
COC(=O)NC(=S)Nc1ccc(Oc2ccc(Cl)cc2Cl)c(Cl)c1	17	0	16*	i	-1	i
COc1ccc(-c2ccnc(SCC(=O)N3CCN(c4ccccc4)CC3)n2)cc1	61*	3	1	i	-6	i
Cc1ccc(-c2c(C(=O)N/N=C/c3cccc(Cl)c3)nnn2-c2nonc2N)cc1	-6	-2	15*	i	0	i
Oc1c(Br)cc(Br)c(/C=N/n2c(-c3ccccc3)n[nH]c2=S)c1Br	31	2	0	i	-2	100*
O=C(O)c1ccc(NC(=S)NC(=O)c2ccc3ccccc3c2)cc1	-5	0	17*	i	0	i
